Giardia FBPA inh = inhibitors of Giardia lamblia fructose-1,6-bisphosphate aldolase. purified Giardia FBPA. A8B2U2. 290,000 tested, 0.71% active. AID 2451. Potency, µM (top dose mostly 59.6 µM), for inactives: at the highest dose activity, negative = inhibition, actives largely listed as inhibitors; further: potency means the concentration at half of the fitted maximal effect; on the % scale 0 is the no-effect control and ±100 the full control effect; nearly all actives have a fitted effect of over 55% in size
Target sequence (A8B2U2 whole entry, looked up): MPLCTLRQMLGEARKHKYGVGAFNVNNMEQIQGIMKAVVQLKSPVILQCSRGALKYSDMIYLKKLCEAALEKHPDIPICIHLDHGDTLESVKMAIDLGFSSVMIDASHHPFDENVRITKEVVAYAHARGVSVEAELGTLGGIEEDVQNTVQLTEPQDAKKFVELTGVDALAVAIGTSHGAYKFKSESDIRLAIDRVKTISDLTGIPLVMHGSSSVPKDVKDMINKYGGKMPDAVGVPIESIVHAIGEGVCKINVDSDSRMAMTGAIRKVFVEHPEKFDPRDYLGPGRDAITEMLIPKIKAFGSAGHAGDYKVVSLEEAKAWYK
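Giardia FBPA (40 nM reagent) was preincubated 10 min at RT with compound (up to 57.5 uM final), then substrate plus GAPDH/TPI/NAD/arsenate coupling system with diaphorase/resazurin was added; resorufin fluorescence (525/598 nm) was read after 20 min.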
Shiga inhibitor = Shiga toxin inhibition | Vero cells, Shiga toxin protein synthesis inhibition reporter | inhibition, % at 38.7 µM | 290,000 tested, 9.2% active | AID 2315; in the data active means inhibition mostly above about 28%, no sharp cut-off; inactive means mostly below about 43%; further: 0% is about no effect
Cycloheximide cs = counter-screen for Shiga toxin inhibitors: cycloheximide protein synthesis inhibition | cell reporter, cycloheximide protein synthesis inhibition counterscreen | max response, % | 300,000 tested, 12% active; in the data active means max response mostly above about 13%, no sharp cut-off; inactive means mostly below about 14%; further: read at 38.3 µM for the half of the compounds with a filed dose; 0% is about no effect
NS1 inh = blocks influenza NS1 protein function. Potency, µM (titrated, usually from 46.1 µM), for inactives: at the highest dose activity, positive = more growth. 270,000 tested, 0.4% active; calls by dose curve; further: potency means the concentration at half of the fitted maximal effect; actives are rising curves; nearly all actives have a fitted effect of over 50% in size
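A cell-based growth assay was used: compounds that relieve NS1-induced slow growth of budding yeast raise OD600. Assay medium was yeast nitrogen base with ammonium sulphate and -URA supplement, pH 6.0, with 2% galactose.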
Pf growth 96h = P. falciparum growth inhibition at 96 hours; P. falciparum luciferase reporter growth, 96 h; Potency, µM (series often up to 28.7 µM), inactives show at the highest dose activity change, negative = inhibition, most hits filed as inhibitors; 320,000 tested, 6.9% active; AID 504834; further: potency means the concentration at half of the fitted maximal effect; on the % scale 0 is the no-effect control and ±100 the full control effect
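Two-generation exposure (96 h) targets delayed-death phenotype. Reporter parasites carrying integrated firefly luciferase, in red cells at 2% hematocrit and 0.05% parasitemia final, kept at 37 C, 5% CO2; luminescence loss indicates inhibition.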
Pf growth 48h = inhibits P. falciparum growth in the first generation, 48 h. Potency, µM (doses to about 28.7 µM), without a hit: at the top dose activity change, negative = inhibition, actives largely listed as inhibitors. P. falciparum luciferase growth in erythrocytes, 48 h. 310,000 tested, 5.9% active. AID 504832; further: potency means the concentration at half of the fitted maximal effect; on the % scale 0 is the no-effect control and ±100 the full control effect
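First compound was added to culture medium, then infected red cells at 0.1% parasitemia and 2% hematocrit (final). After incubation at 37 C under 5% CO2, luciferase detection reagent was dispensed and light output recorded.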
Starred values were filed as active, the others as inactive; ? = inconclusive; / = no result shown; + = active, no number. Most compounds without a hit are left out; they make up all but 21% or so of the library. Unless noted, the call rests on the fitted dose curve; in most records, active means well fitted curve in the direction sought with a large enough effect; inconclusive means small, poorly fitted or top-dose-only effect, or another doubt; inactive means no such curve, though single readings can be large; an effect the other way counts as inactive or inconclusive.

SMILES	Giardia FBPA inh	Shiga inhibitor	Cycloheximide cs	NS1 inh	Pf growth 96h	Pf growth 48h
CC1=C(C)/C(=N\OS(=O)(=O)c2ccccc2)C=CC1=O	4.5µM*	-15	-2	-249%	13µM*	/
OCCC1CN(Cc2cn[nH]c2C2CCCCC2)CCN1C1CCCC1 (stereo not given)	-1%	-6	11	0%	105%	24%
C=CCNC(=S)N(CC)c1cccc2ccccc12	-12%	-5	8	3%	-28%	?
COc1ccc(NC(=O)[C@H](Cc2c[nH]c3ccccc23)NC(=O)[C@@H]2Cc3ccccc3CN2)cc1	?	15	19*	7%	?	?
CC(C)Oc1ccc(C(=O)N2CCN(C(=O)c3ccco3)CC2)cc1	/	-6	1	5%	10µM*	-5%
CCc1ccc(S(=O)(=O)N2CCN(c3ccccc3OC)CC2)cc1	-3%	/	2	2%	-58%	-26%
COc1cc(N=Nc2cccc(S(N)(=O)=O)c2)c2ccccc2c1N	?	61	12	-3%	2.9µM*	4.1µM*
O=C(Nc1nnc(SCc2ccc(F)cc2)s1)C1CC(=O)N(c2ccc3c(c2)OCCO3)C1 (stereo not given)	12%	1	15*	20%	-11%	18%
Cc1ccc(C)c(NC(=S)NC(NC(=O)OCc2ccccc2)C(Cl)(Cl)Cl)c1 (stereo not given)	2%	-6	-1	14%	9.3µM*	?
Cn1c(CNC(=O)CNC(=O)c2ccc(F)cc2)cc(=O)n(C)c1=O	/	-5	13	-1%	?	-17%
CCOC(=O)c1cnc(-c2cccc(OC)c2)[nH]c1=O	?	12	15*	-12%	?	18%
CN(CCC#N)c1ccc(/C=C(\C#N)c2ccccn2)cc1	-22%	+	48*	-10%	81%	111%
c1ccc(-c2nnc(-c3ccco3)o2)cc1	2%	115*	43*	-63%	127%	221%
CN(C)c1oc(-c2ccccc2)nc1C#N	2%	-11	-4	-31%	?	19%
CCOc1ccc(NCc2nnc(SCC(=O)Nc3nc(-c4ccccc4)cs3)n2-c2ccccc2)cc1	0%	-7	-2	12%	-14%	8%
CSCCC(=O)N1CCCC(CO)(CCCc2ccccc2)C1 (stereo not given)	12%	8	12	13%	0%	-23%
C/C(=N\N=C1\NC(=O)C(CC(=O)O)S1)c1ccccn1 (stereo not given)	?	-3	0	-5%	1.2µM*	10µM*
C[C@@H](C(=O)NCCc1ccccc1)N1C(=O)N2CCc3c([nH]c4ccccc34)[C@@]2(C)C1=O	-7%	21*	19*	-95%	?	?
COc1cc(-c2nc3ccccn3c2/N=C/c2cccc(OC)c2O)ccc1O	?	54	23*	/	54%	5%
Oc1ccc(Cc2nccc3cc(O)c(O)cc23)cc1O	/	/	/	-5%	/	/
COc1ccccc1C(=O)COC(=O)CN1C(=O)c2ccccc2C1=O	/	-3	-3	-24%	31%	67%
O=C(NCC(=O)N1CCCCC1)c1ccc(Br)o1	/	-22	1	10%	?	-7%
CCCCCC(=O)N/N=C(\C)c1ccc(N2CCCCC2)cc1	7%	58*	48*	28%	?	0%
C[C@@H]1C=C[C@](Cc2ccccc2)(C(=O)NCC2CC2)N1C(=O)c1ccccc1	-7%	173*	70*	2%	?	23%
O=C(O)CCC(=O)N1CCc2cc(S(=O)(=O)N3CCN(c4ccc(F)cc4)CC3)ccc21	4%	-19	-1	-47%	15µM*	/
SMILES	Giardia FBPA inh	Shiga inhibitor	Cycloheximide cs	NS1 inh	Pf growth 96h	Pf growth 48h
COc1ccccc1NC(=O)CNC(=O)c1ccccc1	4%	3	-1	0%	/	5%
COc1ccc(C2c3c(c(C)c(C)oc3=O)Oc3c(C)c(C)oc(=O)c32)cc1	/	/	/	/	10%	30%
COc1ccccc1Nc1nc(Cl)c(C=O)s1	2%	80	48*	/	-19%	?
CCCCN(C1CCS(=O)(=O)C1)S(=O)(=O)c1ccc(OC)c(OC)c1 (stereo not given)	/	/	/	/	10%	19%
CCOC(=O)C1CCN(C(=O)COC(=O)c2ccc(=O)n(Cc3ccccc3)n2)CC1	/	/	/	/	29%	18%
Cc1ccccc1Cn1c(=O)n(Cc2ccco2)c(=O)c2ccccc21	-3%	12	-2	-8%	-27%	-29%
CC1CCCN(S(=O)(=O)c2cc3c4c(c2)CCN4C(=O)CC3)C1 (stereo not given)	/	/	/	/	-25%	-13%
O=S(=O)(NCCOCC(F)(F)F)c1ccc2oc3ccccc3c2c1	-12%	-12	7	-35%	0%	12µM*
O=C(NC1CCCCCCC1)c1ccccc1O	-5%	75*	31*	-165%	?	12µM*

Compound activity deposited in PubChem by National Center for Advancing Translational Sciences (NCATS).
